Screening results (PubChem)
TDP1 block: qHTS Assay for Inhibitors of Tyrosyl-DNA Phosphodiesterase (TDP1); recombinant TDP1, AlphaScreen DNA substrate cleavage; Potency, µM (titrated, usually from 130 µM), inactives show at the highest dose activity change, negative = inhibition, usual class: inhibitors; hit rate 0.28% among 350,000; AID 485290, 2010; further: potency means the concentration at half of the fitted maximal effect; nearly all actives have a fitted effect of over 40% in size
Target sequence (Q9NUW8 whole entry, looked up): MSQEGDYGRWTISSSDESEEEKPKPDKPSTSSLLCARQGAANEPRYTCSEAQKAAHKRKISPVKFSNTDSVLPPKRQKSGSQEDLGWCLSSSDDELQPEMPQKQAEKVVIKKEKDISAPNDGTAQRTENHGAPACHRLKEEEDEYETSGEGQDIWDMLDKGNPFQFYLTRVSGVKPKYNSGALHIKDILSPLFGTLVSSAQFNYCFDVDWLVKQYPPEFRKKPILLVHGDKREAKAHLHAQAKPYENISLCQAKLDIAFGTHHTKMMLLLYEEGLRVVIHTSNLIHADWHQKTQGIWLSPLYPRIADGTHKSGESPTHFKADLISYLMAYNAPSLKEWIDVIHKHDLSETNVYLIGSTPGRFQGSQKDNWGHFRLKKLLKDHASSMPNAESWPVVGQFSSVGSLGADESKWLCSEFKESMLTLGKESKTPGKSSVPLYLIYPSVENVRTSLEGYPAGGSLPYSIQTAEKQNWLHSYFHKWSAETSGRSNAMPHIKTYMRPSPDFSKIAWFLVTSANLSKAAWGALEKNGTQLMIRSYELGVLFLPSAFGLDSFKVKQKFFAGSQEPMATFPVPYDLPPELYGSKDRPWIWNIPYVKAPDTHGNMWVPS
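Steps: enzyme plus compound, 15 min RT; add biotin/phosphotyrosine-FITC oligonucleotide (15 nM final), react 5 min; add donor/acceptor beads (10 ug/ml final), 10 min; read AlphaScreen. Tdp1 at 1 nM final.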
ELG1 DNA repair: qHTS screen for small molecules that inhibit ELG1-dependent DNA repair in human embryonic kidney (HEK293T) cells expressing luciferase-tagged ELG1; HEK293T ELG1-luciferase reporter, luminescence, 16 h; DNA damage induced by 5-fluorouridine; Potency, µM (highest dose often 46.1 µM), without a hit: at the top dose activity change, negative = inhibition, most hits filed as inhibitors; hit rate 2.3% among 330,000; further: potency means the concentration at half of the fitted maximal effect; nearly all actives have a fitted effect of over 55% in size
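Overnight (16 hr) co-exposure of 2,000 cells/well to 5-fluorouridine and compound at 37 °C preceded detection. Luciferase was quantified via ONE-Glo luminescence; loss of signal denotes inhibition.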
TDP1 cell noCPT: qHTS for Inhibitors of human tyrosyl-DNA phosphodiesterase 1 (TDP1): qHTS in cells in absence of CPT. DT40 Tdp1-/- hTDP1 cells, no CPT, ATP luminescence, 48 h. Potency, µM (highest dose often 46.2 µM), for inactives: top-dose activity change, negative = growth inhibition, usual class: inhibitors. hit rate 15% among 420,000; further: potency means the concentration at half of the fitted maximal effect; nearly all actives have a fitted effect of over 55% in size
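No-CPT arm: Tdp1-/-;hTDP1 DT40 cells (400/well) plus compounds, incubated ≥48 hr at 37 °C. Readout CellTiter-Glo luminescence.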
IL1B secr inh: qHTS for Inhibitors of Inflammasome Signaling: IL-1-beta AlphaLISA Primary Screen; THP-1 LPS/ATP IL-1B secretion, AlphaLISA, 16 h; active compounds read low; activity change, % at 57.5 µM; hit rate 4.7% among 360,000; AID 743279, 2014; in the data active means activity change below about -50%; inconclusive means mostly about -30% to -49%
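Secreted IL-1B measured by AlphaLISA bead assay after 16 h compound exposure of THP-1 cells; compounds (final up to 57.5 uM) added 1 h before LPS (250 ng/mL) and ATP (1.25 mM) stimulation; lower signal means less secretion.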
Giardia kill: Small Molecules that selectively kill Giardia lamblia: qHTS; activity change, % at 7.66 µM, hits read low; hit rate 0.15% among 340,000; Giardia lamblia trophozoite viability; AID 540267, 2011; in the data active means activity change below about -80%; inconclusive means between about -30% and that limit;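 further: parasites exposed to compound for two days anaerobically before the ATP read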
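Killing of trophozoites was scored by loss of ATP luminescence after a 48 hrs anaerobic exposure to compounds at 37 deg C, using 100 cells per well.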
TDP1 cell CPT: qHTS for Inhibitors of human tyrosyl-DNA phosphodiesterase 1 (TDP1): qHTS in cells in presence of CPT. AID 686979, 2013. hit rate 12% among 420,000. Potency, µM (highest dose often 46.2 µM), for the others: top-dose activity change, negative = growth inhibition, most hits filed as inhibitors. chicken DT40 Tdp1-/-;hTDP1 cells + 20 nM CPT, ATP luminescence, 48 h; further: potency means the concentration at half of the fitted maximal effect; nearly all actives have a fitted effect of over 55% in size
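Chicken DT40 Tdp1-/- cells complemented with human TDP1, 400 cells/well, exposed to compounds plus 20 nM camptothecin for at least 48 h at 37 C; viability read as ATP content by CellTiter-Glo luminescence.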
An asterisk follows results filed as active; i = inactive; ? = inconclusive; / = no result given; [ ] = remark or other dose. A selection: hits, their analogues and other compounds. The true share with any hit is near 19%. Unless noted, the call rests on the fitted dose curve; in most records, active means well fitted curve in the direction sought with a large enough effect; inconclusive means small, poorly fitted or top-dose-only effect, or another doubt; inactive means no such curve, though single readings can be large; an effect the other way counts as inactive or inconclusive. On the % scale 0 is the no-effect control and ±100 the full control effect.

SMILES	TDP1 block	ELG1 DNA repair	TDP1 cell noCPT	IL1B secr inh	Giardia kill	TDP1 cell CPT
CCCS(=O)(=O)N1CC(=O)N(c2cccc(Cl)c2C)C(C)(C(=O)NC2CCCC2)C1 (centres undefined)	5%	/	-1%	/	/	-22%
COc1ccc(/C=C/C(=O)OCC(=O)NCCC2=CCCCC2)cc1	3%	-27%	-12%	4	11	-16%
CCOc1ccccc1CN1C(=O)c2ccccc2C1C(=O)NC1CCCCCC1 (centres undefined)	-1%	/	?	/	/	-26%
Cn1c(=O)oc2cc(S(=O)(=O)N3CCC(C(=O)N4CCN(c5cccc(Cl)c5)CC4)CC3)ccc21	4%	/	1.5µM*	/	/	4.1µM*
COc1cccc(NC(=O)Cn2c(=O)n(CCCCC(=O)NCc3ccccc3Cl)c(=O)c3ccccc32)c1	5%	/	18µM*	/	/	?
O=C(NN1CCOCC1)c1cc(-c2ccc(Br)cc2)nc2ccccc12	2%	-7%	7.3µM*	-17	-2	?
COc1ccc(-c2nc3sc(CCNC(=O)Cc4ccc(F)cc4)c(C)n3n2)cc1	5%	/	16µM*	/	/	16µM*
CCCc1c(C(=O)Nc2ccc(OC)cc2)cnn1-c1ccccc1	1%	?	?	-6	-15	-19%
NC(=S)n1[nH]c(-c2ccc([N+](=O)[O-])cc2)c(N=Nc2cccc([N+](=O)[O-])c2)c1=O	?	3.3µM*	?	36	11	?
CCN(CC)S(=O)(=O)c1cc(C(=O)Nc2ccc(Cl)cn2)ccc1C	7%	?	16µM*	-54*	-14	?
Nc1ccc(Oc2ccc3nc(-c4ccccc4)c(-c4ccccc4)nc3c2)cc1	7%	3%	21µM*	-58*	-15	?
O=C(CNc1ccc2ccccc2c1)N/N=C/c1ccc(C(=O)O)cc1	0%	24%	2%	-2	-1	-2%
Cc1ccc(C)c(-c2nc(Cn3c(=O)cc(-c4ccccc4)c4c(C)nn(C)c43)c(C)o2)c1	5%	/	-9%	/	/	?
CCc1n[nH]c2c1/C(=N\O)CC(c1ccccc1)C2 (centres undefined)	6%	9%	23µM*	-3	34	?
CC(C)(C)OC(=O)C[C@@H]1C/C=C\C[C@H](CC(=O)N(CCO)Cc2ccccc2)C(=O)N[C@H](C(C)(C)C)COC1=O	-1%	?	?	14	-5	?
CCCN1CCN(C(=O)c2cc(COc3ccc(F)cc3F)on2)CC1	7%	2%	?	0	-12	?
CN1C2C=C3C(C#N)=C(N)C(C#N)(C#N)C(c4ccc(Br)cc4)C3C1CC2 (centres undefined)	10%[56.1 µM]	0%	21µM*	-101*	1	?
CCN1CCN(c2ccc(S(=O)(=O)N3CCCCC3)cc2NC(=O)c2sccc2C)CC1	7%	-1%	23µM*	-26	12	?
Cc1[nH]c2ccccc2c1C(=O)C(=O)N1CC=C(c2ccccc2)CC1	-3%	?	23µM*	-14	-14	15µM*
COc1ccc(-c2csc3ncnc(N4CCN(c5ccccc5O)CC4)c23)cc1	-1%	?	16µM*	-18	-2	?
CCC(C)n1c(-c2cccs2)nc2nc3ccccc3nc21 (centres undefined)	-5%	?	12µM*	17	9	18µM*
O=C(CSc1nnc(-c2cc3ccccc3cc2O)n1Cc1ccco1)c1ccc(F)cc1	1%	?	16µM*	-14	-9	13µM*
CCOC(=O)N1CCC(n2c(SCC(=O)NCc3ccccc3)nc3ccccc3c2=O)CC1	7%	?	21µM*	-27	12	23µM*
CC(C)(C)NC(=O)COc1ccc(CNc2ncn[nH]2)cc1	9%	-3%	-21%	-2	-1	5%
CN(C)CCCN(C(=O)c1ccco1)c1nc2cc3c(cc2s1)OCO3	4%	20%	5.2µM*	?	-1	3.7µM*
SMILES	TDP1 block	ELG1 DNA repair	TDP1 cell noCPT	IL1B secr inh	Giardia kill	TDP1 cell CPT
Cc1cnnn1-c1cccc([N+](=O)[O-])c1	5%	-6%	-2%	2	-10	-3%
C/C(CC1(O)C(=O)N(Cc2ccccc2)c2ccccc21)=N\O (centres undefined)	-6%	/	-2%	-5	-3	8%
C/C(Cn1nnc([N+](=O)[O-])n1)=N\NC(=O)c1ccccc1O	3%	?	18µM*	-4	-11	15µM*
CC(C)C(=O)Nc1ccc(N2CCN(C(=O)c3cccs3)CC2)cc1	9%	-10%	?	10	-5	-14%
COc1ccc2cc(C(=O)C3CCCN(C(=O)CSc4nnc(C)o4)C3)ccc2c1 (centres undefined)	0%	?	21µM*	-22	9	18µM*
Cc1cc(C2N=C(N)Nc3nc4ccccc4n32)c(C)n1-c1ccccc1Cl (centres undefined)	0%	-18%	?	-56*	0	21µM*
COc1ccccc1C(=O)Nc1ccnn1C1CCN(Cc2cnn(C)c2C)CC1	0%	8%	-8%	i	-11	-6%
COc1ccc(-c2csc3ncnc(N4CCN(c5ccccc5)CC4)c23)cc1	3%	?	?	-22	6	?
Nc1ccc(S(=O)(=O)c2cc(O)c3ccccc3c2O)cc1	/	/	2.3µM*	-112*	-10	1.5µM*
COCCCNC(=O)/C(C#N)=C/c1c(N2CCN(c3ccccc3)CC2)nc2c(C)cccn2c1=O	/	21µM*	16µM*	-7	15	?
O=C(c1ccc(CSc2nc3ccncc3n2Cc2ccc(F)cc2)cc1)N1CCCCCC1	5%	/	?	/	/	?
COc1ccc(NC(=S)NC(NC(=O)c2cccc3ccccc23)C(Cl)(Cl)Cl)c([N+](=O)[O-])c1 (centres undefined)	7%	?	?	-56*	10	?
c1ccc(-c2nnc3sc(-c4ccncc4)nn23)cc1	-3%	3%	-21%	-51*	-6	-19%
Cc1ccc(CNC(=O)CS(=O)(=O)c2cccc3nsnc23)cc1	3%	/	-78%	/	/	3%
O=C(COC(=O)COc1ccc(Cl)cc1)Nc1cccnc1Cl	/	/	-5%	9	/	-2%
COc1ccc2nc(/N=C(\N)NC(=O)C(C)(C)C)nc(C)c2c1	-5%	20%	?	?	-5	-18%
CC(C)C(NC(=O)CN1C(=O)c2ccccc2C1=O)c1ccccc1 (centres undefined)	/	9%	25%	13	2	2%
CCNC(=O)CN(CCc1ccccc1)S(=O)(=O)c1ccc(OC)cc1	0%	1%	-28%	-5	-7	?
C(=C\c1ccccc1)/CN1CCN(c2ncnc3c2oc2ccccc23)CC1	6%	?	18µM*	-23	13	18µM*
CCc1cccc(NC(=O)CSc2ncc3c(n2)-c2ccc(Cl)cc2N(Cc2ccccc2)S3(=O)=O)c1	-5%	/	16µM*	/	/	18µM*
